Screens: PubChem, National Center for Advancing Translational Sciences (NCATS)
Shown are actives, neighbours in structure and some others; about 19% of the full set was active somewhere.
KB-3-1 cytotox – kills parental KB-3-1 adenocarcinoma cells; Potency, µM (titrated, usually from 46.1 µM), hits mostly cytotoxic; 400,000 compounds, 1.4% hits; KB-3-1 viability, CellTiter-Glo ATP luminescence, 72 h; also: nearly all actives have a fitted effect of over 60% in size
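Multi-concentration cytotoxicity screen in KB-3-1 cells grown in DMEM lacking phenol red with 10% FBS. After 72 h at 37 °C with compound, ATP-dependent luminescence was recorded.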
DT40 TDP1 CPT – growth inhibition of DT40 Tdp1-/-;hTDP1 cells with camptothecin (screen for TDP1 inhibitors); chicken DT40 Tdp1-/-;hTDP1 cells + 20 nM CPT, ATP luminescence, 48 h; Potency, µM (doses to about 46.2 µM), for the others: top-dose activity change, negative = growth inhibition, most hits filed as inhibitors; 420,000 compounds, 12% hits; also: nearly all actives have a fitted effect of over 55% in size
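Cell growth measured by CellTiter-Glo luminescence after a minimum 48 h, 37 C compound exposure with 20 nM CPT in Tdp1-knockout DT40 cells stably expressing hTDP1, seeded 400/well; qHTS titration format.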
HT1080NT lethal – kills 2HG-producing HT-1080-NT fibrosarcoma cells | HT-1080-NT fibrosarcoma viability, CellTiter-Glo ATP luminescence, 48 h | Potency, µM (top dose mostly 46.1 µM), for the others: at the top dose activity, negative = less viability, actives largely listed as cytotoxic | 360,000 compounds, 1.6% hits | AID 686970;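 also: NT is the 2HG producing partner of a matched IDH1 knockdown line; 0% = DMSO-treated cells and -100% = media-only wells without cells; nearly all actives have a fitted effect of over 55% in size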
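Luminescent CellTiter-Glo readout after 48 hours of compound exposure at 37 degrees C defined viability of HT-1080-NT cells. Activity was normalized to DMSO wells and cell-free media wells; concentration-response curves were fitted and assigned curve classes.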
HT1080 IDH1KD tx – HT-1080 IDH1 knockdown cell toxicity (counter line); HT-1080 IDH1 knockdown viability, ATP luminescence, 48 h; Potency, µM (highest dose often 46.1 µM), without a hit: at the highest dose activity, negative = toxicity, most hits filed as cytotoxic; 360,000 compounds, 2% hits; AID 686971;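 also: 0% = DMSO wells and -100% = cell-free medium wells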
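Luminescent ATP read-out (CellTiter-Glo, 10 min at room temperature) after 48 h compound exposure at 37 °C gave viability of IDH1-knockdown HT-1080 cells. Activity was normalised to DMSO and cell-free wells, then fitted as concentration-response curves.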
KB-V1 MDR tox – KB-V1 MDR subline cytotoxicity | KB-V1 MDR cells viability, CellTiter-Glo, 72 h | Potency, µM (doses to about 46.1 µM), hits mostly cytotoxic | 400,000 compounds, 3.4% hits | AID 1347076; also: nearly all actives have a fitted effect of over 60% in size
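KB-V1 MDR subline cells in DMEM (phenol-red free, 10% FBS) exposed to compounds in qHTS concentration series for 72 h at 37 degrees C. Viability read by CellTiter-Glo luminescence; concentration-effect curves fitted after normalization and correction.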
DT40 TDP1 no CPT – qHTS for Inhibitors of human tyrosyl-DNA phosphodiesterase 1 (TDP1): qHTS in cells in absence of CPT. 420,000 compounds, 15% hits. Potency, µM (titrated, usually from 46.2 µM), for the others: at the highest dose activity change, negative = growth inhibition, usual class: inhibitors. DT40 Tdp1-/- hTDP1 cells, no CPT, ATP luminescence, 48 h. AID 686978, 2013; also: nearly all actives have a fitted effect of over 55% in size
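A cellular qHTS used chicken DT40 cells lacking endogenous Tdp1 but carrying stably transfected human TDP1. Compounds were applied without camptothecin, and cell growth kinetics were judged by ATP-dependent luminescence after ≥48 hr.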
* hit, by the source's call; i = inactive; ? = inconclusive; / = no result given; ! = not confirmed by another sample. Calls follow the shape of the dose curve; as a rule, active = well fitted curve in the direction sought with a large enough effect; inconclusive = small, poorly fitted or top-dose-only effect, or another doubt; inactive = no such curve, though single readings can be large; an effect the other way counts as inactive or inconclusive. Unless noted, % is scaled to controls: 0 for no effect and ±100 for the full control effect; potency is read from the fitted curve at half-maximal effect.

SMILES	KB-3-1 cytotox	DT40 TDP1 CPT	HT1080NT lethal	HT1080 IDH1KD tx	KB-V1 MDR tox	DT40 TDP1 no CPT
CCC1Cc2[nH]c(=S)[nH]c(=O)c2C(c2ccc(Cl)cc2)O1 (centres undefined)	i	14.5%	11.4%	11.3%	i	22.8%
COc1cc(Nc2ccn3nc(-c4ccccc4Cl)cc3n2)cc(OC)c1OC	?	?	23.1µM*	-21.0%	i	20.6µM*
CC(C)(C)OC(=O)N1CCC(c2c(C(=O)NCC3CCN(C4CCCC4)C3)cnn2-c2ccccc2)CC1 (centres undefined)	i	?	-16.2%	-21.3%	?	-11.1%
CC(C)COCC(CN(Cc1ccccc1)c1ccccc1)N1CCCC1 (centres undefined)	i	10µM*!	16.4µM*	15.8µM*	18.4µM*	25.9µM*
CCCCCn1c(CN2CCN(c3cccc(Cl)c3)CC2)nc2c1c(=O)[nH]c(=O)n2C	23.1µM*	20.6µM*	?	?	?	?
O=C(N/N=C/c1ccccn1)c1cc(-c2ccc(Br)s2)[nH]n1	i	?	?	?	i	?
O=[N+]([O-])c1cc(-c2csc(NC(CO)c3nc4ccccc4n3CCOCCO)n2)ccc1Cl (centres undefined)	i	?	-6.0%	-20.7%	i	18.4µM*
COc1ccccc1NC(=O)c1cc(S(=O)(=O)N2CCc3ccccc32)ccc1F	i	18.4µM*	10.2%	1.6%	i	?
CCOC(=O)C1CCN(C(=O)c2ccc3c(SCC(=O)O)c4c(nc3c2)CCCC4)CC1	i	1.1%	3.2%	1.5%	i	-11.9%
COc1ccc(/C=C2/CC/C(=C\c3ccc(OC)c(OC)c3OC)C2=O)c(OC)c1OC	i	?	5.7%	-4.4%	2.06µM*	8.2µM*
O=C(Nc1ccccc1O)c1ccc(Cl)cc1	?	16.4µM*	?	-24.5%	i	23.1µM*
CCCn1c(SCC(=O)N2c3ccccc3CC2C)nnc1-c1ccco1 (centres undefined)	i	20.6µM*	0.4%	-0.1%	i	?
C=C(C)c1cccc(C(C)(C)NC(=O)N(Cc2ccccc2)Cc2ccco2)c1	i	16.4µM*	-23.8%	?	?	20.6µM*
Cc1ccc2c(c1)CCO[C@@]21O[C@H](CCO)C[C@H](O)[C@H]1O	i	-13.9%	8.7%	9.6%	?	-10.4%
CC(C)OCCCN(Cc1ccco1)C(=O)c1cc2c(s1)-c1ccccc1OC2	16.4µM*	/	/	/	9.2µM*	/
Cc1ccc(Cl)cc1NC(=O)C1C2CCC(O2)C1C(=O)O (centres undefined)	i	-9.9%	1.8%	-3.9%	?	2.7%
N=c1oc2ccc(Br)cc2cc1C(=O)NC1CCCCCC1	i	16.4µM*	-0.2%	9.1%	i	9.2µM*
O=C(OCc1ccccc1)N1CCC2CC1c1cc(Cl)ccc12 (centres undefined)	i	?	-5.2%	-4.3%	i	?
CCCCCn1c(=O)[nH]c2cc(C(=O)N3CCN(c4ccc(C(C)=O)cc4)CC3)ccc2c1=O	i	14.6µM*	-17.3%	-28.1%	i	14.6µM*
Cn1c(=O)n(C)c2cc(N3CCOCC3)c(NS(=O)(=O)c3ccc(Br)cc3)cc21	i	14.6µM*	/	/	i	?
CCN(CC)C(=S)SCc1csc(CC(=O)Nc2ccccc2C)n1	i	?	-3.5%	-5.0%	i	?
